Experimental data as given in the supplement of paper PMC3334620.
In all, about 33,000 sequences were measured (“E-score (-0.5 to 0.5)”: median about -8e-05, highest 2% from about 0.23 on). The sample holds the highest values, similar sequences and a random draw of the others, so the mix is not that of the screen.

These sequences were tested against T1, Nrg2 (UniProt P38082) (assay: PBM E-score (8-mer binding enrichment) (E-score (-0.5 to 0.5)); higher = stronger / more preferred TF binding). Details: protein concentration: 100 nM; construct: GST-full length.
T1 sequence: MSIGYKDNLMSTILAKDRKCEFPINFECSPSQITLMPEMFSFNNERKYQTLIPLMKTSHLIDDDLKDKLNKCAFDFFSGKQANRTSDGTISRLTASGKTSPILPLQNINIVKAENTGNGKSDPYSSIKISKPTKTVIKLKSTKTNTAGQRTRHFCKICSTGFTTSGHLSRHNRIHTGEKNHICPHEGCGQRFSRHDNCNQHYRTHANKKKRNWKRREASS
Description: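 Universal 'all 10-mer' protein binding microarrays (Agilent AMADID 015681) probed with GST-tagged S. cerevisiae TFs (full-length or DBD) made by in vitro transcription/translation (PURExpress), about 100-200 nM. Bound TF was detected with fluorescent anti-GST. Each ungapped 8-mer (which stands for itself and its reverse complement) is scored by the PBM enrichment score (E-score), a modified Wilcoxon-Mann-Whitney statistic from -0.5 to +0.5, computed with the Universal PBM Analysis Suite. Scale: above 0.35 generally sequence-specific binding.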

Sequence | PBM E-score
AAAACTAT | 0.0045
AACTTATC | 0.121
CATTGACG | -0.0426
GTTGATAA | 0.232
TAGCGTGA | 0.0132
AAATATAT | 0.257
ACTGCTCC | 0.0162
AAATAGAG | -0.0562
ACCAGAAA | 0.041
CAAGAACA | 0.007
ATCGCGCC | 0.201
ACGTCTTG | -0.0332
TCCTGAAA | -0.0476
GTAGAGTA | -0.0442
AGCATGCA | 0.00231
ATGGTTCG | 0.109
ATACCAAT | 0.0716
ATGAATGC | 0.13
AGCCAAAC | 0.121
AGTAAGAG | -0.0249
AAAACTTA | 0.0488
ATAATTGA | 0.276

Sequence | PBM E-score
AATTCTAT | -0.0322
CCCAACTA | 0.174
CAAGCGGC | 0.0964
CAATAACA | 0.0577
ATTTCCCG | 0.264
CCGTTCAG | 0.00062
GGCGCAGA | -0.0307
AATCGCAT | 0.245
AAGGGACA | 0.137
CCGCCCGA | 0.148
AGCGATCG | 0.24
TGATAGAA | -0.0926
AGGGTCCA | 0.439
GAAGGGAC | 0.159
AGCGCGCC | 0.0741
TAGTTTCA | 0.258
CCGCAGAA | 0.245
CGAACAAA | 0.279
CAACCCTA | 0.0574
CACAGACA | 0.118
CCCCCTCA | -0.379
GGACAAAA | 0.159

Sequence | PBM E-score
GGGCGACA | -0.132
AACAGTGA | -0.0365
CCACCGAA | 0.0334
ATTGTCGA | 0.0199
CCAAGATA | 0.00687
AATCGCAG | 0.16
AACAAAGG | 0.0899
GTTGATGA | 0.0639
GGACAAGA | 0.159
AGCCGCCC | -0.0653
ACGGGCGC | 0.0207
ATCGAGCA | 0.0824
CACCTCAG | -0.11
AACGGATA | 0.258
GCAGCGTA | -0.128
GTATAAAC | 0.156
CACTACTG | 0.077
TGTTATAA | 0.163
AAGCTGAG | -0.00374
CATCTTAA | 0.251
AATGGAAT | 0.241
CCTTCACC | -0.0756

Sequence | PBM E-score
ACCAGGGA | 0.122
CGACGGTA | 0.0706
CACGCGGG | -0.0425
CATTAGAA | 0.0605
CCTCGAGA | 0.156
AGTCATAT | 0.0126
CAATTCGC | 0.277
TAGAGCGA | -0.079
CGGGTCTA | -0.0249
AGCAGACC | 0.135
GAGACAAA | -0.091
CTTAGTCA | -0.0736
GCCGGACA | 0.0968
AAATTGGC | -0.012
AACTAAGT | 0.168
ACCCTTGC | 0.268
ACTCATGA | 0.143
TCCAGGGA | 0.242
TCGAACGA | 0.0281
AGGGAATA | 0.245
